An excerpt weighted towards active compounds, which were near 1.6% of everything screened.
KCNQ2 pot: potentiators of rat KCNQ2 potassium channel | Potassium voltage-gated channel subfamily KQT member 2 (Rattus norvegicus), O88943 | CHO-K1 KCNQ2, FluxOR thallium flux fluorescence; active compounds read high | B-score at 10 µM | 310,000 compounds, 0.54% hits;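 active = fluorescence ratio B-score at least 3 SD of library B-scores, with initial fluorescence B-score within 3 of them, cut at about 5.3 in these data; same plate scores as AID 2156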;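 also: B-score of peak minus minimum over baseline fluorescence ratio after K+ and Tl+ stimulus; positive B-score means potentiation of KCNQ2 with more thallium influx and brighter signal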
Target sequence (O88943 whole entry, looked up): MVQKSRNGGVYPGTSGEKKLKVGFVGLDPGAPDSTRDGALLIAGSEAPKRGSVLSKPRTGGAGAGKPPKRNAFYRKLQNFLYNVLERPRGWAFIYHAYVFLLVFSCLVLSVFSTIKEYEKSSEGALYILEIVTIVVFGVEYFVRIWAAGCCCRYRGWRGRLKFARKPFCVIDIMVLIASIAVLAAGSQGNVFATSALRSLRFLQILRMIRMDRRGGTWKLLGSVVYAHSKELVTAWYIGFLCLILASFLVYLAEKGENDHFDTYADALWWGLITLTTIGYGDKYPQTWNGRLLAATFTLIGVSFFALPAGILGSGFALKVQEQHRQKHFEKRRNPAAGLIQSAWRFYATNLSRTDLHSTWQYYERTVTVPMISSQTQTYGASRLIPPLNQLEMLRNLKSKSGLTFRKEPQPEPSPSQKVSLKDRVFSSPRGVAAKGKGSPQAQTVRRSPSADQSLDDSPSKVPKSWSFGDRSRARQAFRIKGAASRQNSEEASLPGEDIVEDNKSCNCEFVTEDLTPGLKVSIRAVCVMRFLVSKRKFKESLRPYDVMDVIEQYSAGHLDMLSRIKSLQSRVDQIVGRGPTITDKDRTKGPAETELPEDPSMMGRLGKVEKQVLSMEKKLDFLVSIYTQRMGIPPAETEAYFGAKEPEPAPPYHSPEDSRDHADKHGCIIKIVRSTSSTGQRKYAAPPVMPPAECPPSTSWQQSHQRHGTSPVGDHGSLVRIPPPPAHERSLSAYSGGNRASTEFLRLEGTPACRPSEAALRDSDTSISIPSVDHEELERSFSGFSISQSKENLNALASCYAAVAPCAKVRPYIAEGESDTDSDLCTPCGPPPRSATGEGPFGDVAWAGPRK
KCNQ2 inh: rat KCNQ2 potassium channel inhibitors, primary screen, cell-based, CHO-K1, FluxOR thallium flux, B-score | 310,000 compounds, 1.1% hits | Potassium voltage-gated channel subfamily KQT member 2 (Rattus norvegicus), O88943 | B-score at 10 µM | 20 min; active compounds read low;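 active = fluorescence ratio B-score at most minus 3 library SDs, with starting brightness B-score within 2 library SDs, cut at about -5.5 in these data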
* = called active by the depositor; i = inactive; · = not tested or not shown.

SMILES	KCNQ2 pot	KCNQ2 inh
Cc1ccc(-c2noc(CN(C(=O)C(c3ccccc3)c3ccccc3)C(C)C)n2)cc1	·	i
CCCN1CCN(S(=O)(=O)c2ccc3c(c2)OCCO3)CC1	·	i
CCCCn1c2c(c(=N)c3ccccc31)CCC2	·	i
CCC1=NN(C(=O)COc2ccccc2C)C(O)(c2ccncc2)C1 (configuration not stated)	·	i
OCCNCc1ccc(-c2ccccc2)cc1	1	i
CCCn1c(NCc2cccc(OC)c2OC)nc2ccccc21	-5.9	-5.9*
CC1CC(C)CN(c2ccc(C(=O)NCc3ccc4c(c3)OCO4)cc2[N+](=O)[O-])C1 (configuration not stated)	8.9*	i
COc1ccc(CCNC(=O)Cc2ccc(OCc3ccccc3)c(OC)c2[N+](=O)[O-])cc1OCc1ccccc1	-7.7	-7.7*
Cc1ccc(S(=O)(=O)CCC(=O)OCC(=O)NC2CCS(=O)(=O)C2)cc1 (configuration not stated)	1.8	i
O=C(Cn1nc(-c2ccccc2)nc1-c1ccccc1)OC1CCCCC1	-6.1	-6.1*
O=C(OCC(=O)N1CCCC1=O)C1CCN(S(=O)(=O)c2c(Cl)cccc2Cl)CC1	0.68	i
CCN(CC)S(=O)(=O)c1cccc(NC(=O)COc2ccc(C#N)cc2OC)c1	7.5*	i
COc1ccccc1C(=O)NCCSCc1ccccc1Cl	-6.4	-6.4*
O=C(CSc1nnc(-c2ccc(O)cc2)n1Cc1ccco1)c1cccs1	0.02	i
O=c1[nH]c(-c2ccc(Cl)cc2)cs1	·	i
COc1ccc(C(=O)N2CCN(C)C(=O)[C@@H]2C)cc1OC1CCN(C(C)=O)CC1	1.1	i
Cc1cc(-c2ccc(S(=O)(=O)N(C)c3ccc(C)c(C)c3)s2)on1	-6.7	-6.7*
Cc1ccc(NC2=C(NC(=O)c3ccccc3)C(=O)c3ccccc3C2=O)cc1Cl	·	i
CCO[C@H]1OC(C(N)=O)=C[C@@H](C2CCCCC2)[C@@H]1CCCO	0.5	i
O=c1[nH]cnc2scc(-c3ccccc3)c12	·	i
Brc1cccc(CNc2nc3ccccc3n2CCN2CCCCC2)c1	·	i
COc1cccc(OC)c1C(=O)N1CCN(C(=O)c2ccc(-c3ccccc3)cc2)CC1	·	i
CCn1cc(/C=C(\NC(=O)c2ccccc2F)C(=O)NCCCn2ccnc2)c2ccccc21	0.12	i
CC(=O)Oc1ccc2c3c(c(=O)oc2c1)CCCC3	0.71	i
O=C(COC(=O)C1CC1)Nc1c(Cl)cccc1C(F)(F)F	·	i
SMILES	KCNQ2 pot	KCNQ2 inh
Cc1nn(CC(C)C)c2sc(C(=O)NC3CC(C)(C)NC(C)(C)C3)cc12	·	i
Cc1cccc(C(C)C)c1NC(=O)C(C)OC(=O)Cc1n[nH]c(=O)c2ccccc12 (configuration not stated)	-6.7	-6.7*
O=C1c2ccccc2C(=O)C12OC(c1ccccc1)C1(C(=O)c3ccccc3C1=O)C2c1ccc([N+](=O)[O-])cc1 (configuration not stated)	-7.9	-7.9*
Cc1nn(C)c(C(=O)NNC(=S)NCc2ccccc2)c1Cl	·	i
CC(=O)O/N=C/c1c(C)c(C=O)n2ccccc12	·	i
COc1ccc2nc(N=Nc3ccc(O)c4ccccc34)sc2c1	9.3*	i
CC1CCC(C(C)C)C2=C1C(C#N)(C#N)C(C#N)(C#N)C(c1ccccc1)N2 (configuration not stated)	-7.8	-7.8*
Cc1ccc(N(CC(=O)Nc2ccccc2-c2ccccc2)S(=O)(=O)c2ccccc2)c(C)c1	-7.7	-7.7*
COc1ccc(OC)c(S(=O)(=O)N2CCN(c3ccccc3)CC2)c1	0.08	i
CCOc1ccccc1C(=O)Nn1c(C2CCC2)nc2ccccc2c1=O	-6.8	-6.8*
Cc1csc(N2CCCC2c2nc3cc(Cl)c(N4CCCCC4)cc3n2CCCO)n1 (configuration not stated)	2.4	i
O=C(COC(=O)/C=C/C(=O)OCC(=O)NC12CC3CC(CC(C3)C1)C2)NC12CC3CC(CC(C3)C1)C2	0.38	i
Cc1ccc2c(c1)/C(=C/c1ccc(F)cc1)C(=O)N2	0.68	i
CC(=O)N1CCN(c2nc(CC(C)C)c3c(c2C#N)CCC3)CC1	·	i
CCS(=O)(=O)c1ccc2c(c1)N(S(C)(=O)=O)CC(C(=O)NN)O2 (configuration not stated)	·	i
O=C(O)C1CC=CCC1C(=O)NCc1ccc(Cl)c(Cl)c1 (configuration not stated)	0.7	i
COc1ccc(S(=O)(=O)n2nc(OCc3cccs3)cc2N)cc1	·	i
Cc1cc(C)n(S(=O)(=O)c2ccc3oc(=O)ccc3c2)n1	·	i
Clc1ccc(/C=N/Nc2nnc(-c3ncc[nH]3)c3ccccc23)cc1	-5.7	-5.7*
